Values without a mark were called inactive. Records with an inconclusive call do not appear. Calls of active or inactive are those of the source. Unless noted, the call rests on the fitted dose curve; in most records, active means well fitted activation curve with a large enough effect in the main read-out, with a control signal flat (not every such curve was filed as active); inconclusive means small, poorly fitted or top-dose-only effect, or effect the other way, or a change in a side signal; inactive means flat fitted curve, though single readings scatter.
biological target: 3',5'-cyclic-AMP phosphodiesterase 4B (Homo sapiens) (UniProt Q07343); test: qHTS Assay for Inhibitors of PDE-IV (AID 607); settings: HEK293 ACTOne CNG channel cells, membrane potential fluorescence; series mostly up to 22.9 µM; activation (PDE inhibition): at the top concentration; further: potency means the concentration at half of the fitted maximal effect; on activation (PDE inhibition): % of control where 0% means no effect
Summary of the method: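 Cell-based read-out of cAMP via a modified cyclic nucleotide-gated channel and membrane potential dye (535/590 nm) in HEK293 cells expressing PDE4 endogenously. Compounds tested up to 22.9 uM final; 100 uM RO 20-1724 reference.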

Sequence of 3',5'-cyclic-AMP phosphodiesterase 4B (Homo sapiens) (Q07343 whole entry, looked up): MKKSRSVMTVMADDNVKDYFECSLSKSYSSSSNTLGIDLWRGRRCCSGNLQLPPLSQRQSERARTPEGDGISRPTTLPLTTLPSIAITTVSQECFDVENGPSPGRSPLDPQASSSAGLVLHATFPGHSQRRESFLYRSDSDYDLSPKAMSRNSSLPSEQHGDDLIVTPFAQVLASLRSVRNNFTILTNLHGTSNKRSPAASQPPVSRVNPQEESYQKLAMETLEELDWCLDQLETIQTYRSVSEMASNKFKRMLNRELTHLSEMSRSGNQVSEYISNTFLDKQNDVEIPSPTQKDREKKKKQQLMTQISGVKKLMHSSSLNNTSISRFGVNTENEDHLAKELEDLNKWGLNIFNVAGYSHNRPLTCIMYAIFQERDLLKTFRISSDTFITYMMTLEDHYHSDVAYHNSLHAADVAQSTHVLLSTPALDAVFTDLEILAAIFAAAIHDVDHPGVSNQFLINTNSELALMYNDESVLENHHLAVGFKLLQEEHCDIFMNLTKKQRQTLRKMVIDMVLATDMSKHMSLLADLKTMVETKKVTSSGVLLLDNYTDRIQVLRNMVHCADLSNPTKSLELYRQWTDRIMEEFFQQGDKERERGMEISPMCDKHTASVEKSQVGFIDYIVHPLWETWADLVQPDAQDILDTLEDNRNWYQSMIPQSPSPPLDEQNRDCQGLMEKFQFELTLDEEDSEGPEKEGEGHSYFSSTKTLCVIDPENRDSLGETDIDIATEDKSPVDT

SMILES	activation (PDE inhibition)	Potency
CCCc1c(OCCCOc2ccc(OCC(=O)O)cc2)ccc(C(C)=O)c1O	3.05%	
C/C(=C\c1ccc(C(=O)O)cc1)c1ccc2c(c1)C(C)(C)CCC2(C)C	-16.8%	
N=C(N)c1ccc(OCCCCCOc2ccc(C(=N)N)cc2)cc1 (tested in a mixture with another compound)	-9.31%	
O=C(O)/C(=C/c1c(C(=O)O)[nH]c2cc(Cl)cc(Cl)c12)c1ccccc1	21%	
NCCNS(=O)(=O)c1cccc2c(Cl)cccc12	12.4%	
CC[C@@H]1Cc2cc(O)ccc2C2=C1c1ccc(O)cc1C[C@H]2CC	0.453%	
CC1CCN(CC[C@H]2CCCN2S(=O)(=O)c2cccc(O)c2)CC1	-29.9%	
CCCCCC[C@@H]([C@@H](C)O)n1cnc2c(N)ncnc21	7.89%	
C=CCn1c(=O)c2c(nc(-c3ccc(S(=O)(=O)O)cc3)n2C)n(C)c1=O	-1.43%	
CC(C)NC[C@H](O)COc1cccc2ccccc12	-8.3%	
Cc1nc(N=Nc2ccc(S(=O)(=O)O)cc2S(=O)(=O)O)c(COP(=O)(O)O)c(C=O)c1O		inactive
CCCn1c(=O)c(C)cn2nc(N)nc12		0.151 µM (active)
Cc1ccc2c(c1)C(N1CCN(C)CC1)=Nc1cccnc1N2	0.202%	
N=C(N)c1ccccc1	-0.455%	
N#C/C(=C\c1ccc(O)c(O)c1)C(=O)NCCCNC(=O)/C(C#N)=C/c1ccc(O)c(O)c1	-4.77%	
O=c1cc(-c2ccccc2)[nH]c2nc(Cl)ccc12	11.3%	
N=C(N)c1ccc(N)cc1	-9.2%	
CCC(=O)N1CCN(C(=O)c2ccccc2)CC1	10.2%	

SMILES	activation (PDE inhibition)	Potency
CC(C)NC[C@H](O)COc1ccc(CC(N)=O)cc1		inactive
CC(=O)C(C)=O	0.044%	
NCCCNCCCCNCCCN		inactive
CCN1C(=O)C=CC1=O	-1.23%	
CCN(c1nc(N)c(C(=O)N=C(N)N)nc1Cl)C(C)C	21.2%	
O=C(O)Cc1ccc(O)c(O)c1	-1.37%	
C#CCn1c(=O)c2c(ncn2C)n(C)c1=O	-3.36%	
Nc1nc2ccc(Cl)cc2c2nc(-c3ccco3)nn12	-8.16%	
N[C@@H](Cc1c[nH]c2ccccc12)C(=O)O	0.194%	
O=C(O)c1cc(=O)cc(C(=O)O)[nH]1	-4.38%	
CCCCCCCCCCCCCCC[C@H](O)[C@H](N)CO	3.92%	
COc1ccc(C(=O)NCc2cccnc2)cc1C(=O)NCc1cccnc1		inactive
Cn1ccnc1	-2.58%	
O=C(O)C1CCNCC1	-5.96%	
O=c1[nH]c2ccccc2c2ccccc12	4.32%	
NC(N)=[N+]1CCc2ccccc2C1	-23.3%	
COc1ccccc1N1CCN(CCN(C(=O)c2ccc(F)cc2)c2ccccn2)CC1	5.12%	

biological target: Guanine nucleotide-binding protein G(i) subunit alpha-1 (Homo sapiens) (UniProt P63096); test: qHTS Assay for Inhibitors of RGS12 GoLoco Motif Activity (Green Fluorophore) (AID 879; active means well fitted curve in the direction sought with a large enough effect;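 further: 0% = labeled peptide with Gαi1 and full inhibition = labeled peptide alone without protein; negative values mean loss of peptide binding seen as reduced polarization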); settings: Galphai1/FITC-RGS12 GoLoco peptide, fluorescence polarization; series mostly up to 57.1 µM; activity, negative = inhibition: at the top concentration
Summary of the method: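 A drop in FITC polarization marked displacement of the FITC-tagged RGS12 GoLoco peptide (10 nM) from Gαi1 (50 nM). Compounds were incubated 10 min at room temperature in Tris pH 7.5 buffer containing 150 mM NaCl, 0.1 mM GDP and 0.05% NP40; unlabeled peptide titration served as control.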

Sequence of Guanine nucleotide-binding protein G(i) subunit alpha-1 (Homo sapiens) (P63096 whole entry, looked up): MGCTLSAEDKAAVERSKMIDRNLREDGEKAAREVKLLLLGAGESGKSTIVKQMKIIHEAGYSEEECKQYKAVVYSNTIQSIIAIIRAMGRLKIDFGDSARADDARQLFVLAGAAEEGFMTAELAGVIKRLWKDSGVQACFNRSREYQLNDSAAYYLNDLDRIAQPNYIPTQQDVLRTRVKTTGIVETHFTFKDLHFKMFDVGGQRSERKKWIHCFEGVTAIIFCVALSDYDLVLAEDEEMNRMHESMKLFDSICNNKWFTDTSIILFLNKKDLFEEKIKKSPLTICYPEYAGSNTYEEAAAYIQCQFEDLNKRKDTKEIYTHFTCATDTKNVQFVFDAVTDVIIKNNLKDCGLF

SMILES	activity, negative = inhibition	Potency
CCCc1c(OCCCOc2ccc(OCC(=O)O)cc2)ccc(C(C)=O)c1O	-8.48%	
C/C(=C\c1ccc(C(=O)O)cc1)c1ccc2c(c1)C(C)(C)CCC2(C)C	-19.7%	
N=C(N)c1ccc(OCCCCCOc2ccc(C(=N)N)cc2)cc1 (tested in a mixture with another compound)	-18.8%	
O=C(O)/C(=C/c1c(C(=O)O)[nH]c2cc(Cl)cc(Cl)c12)c1ccccc1	-23.5%	
NCCNS(=O)(=O)c1cccc2c(Cl)cccc12	-10.2%	
CC[C@@H]1Cc2cc(O)ccc2C2=C1c1ccc(O)cc1C[C@H]2CC	-5.73%	
C=CCn1c(=O)c2c(nc(-c3ccc(S(=O)(=O)O)cc3)n2C)n(C)c1=O	11.2%	
Cc1nc(N=Nc2ccc(S(=O)(=O)O)cc2S(=O)(=O)O)c(COP(=O)(O)O)c(C=O)c1O	-14.3%	
Cc1ccc2c(c1)C(N1CCN(C)CC1)=Nc1cccnc1N2	-25.4%	
N=C(N)c1ccccc1	-3.43%	
N#C/C(=C\c1ccc(O)c(O)c1)C(=O)NCCCNC(=O)/C(C#N)=C/c1ccc(O)c(O)c1	6.47%	
O=c1cc(-c2ccccc2)[nH]c2nc(Cl)ccc12	-17.6%	
NC(=O)c1ccccc1	3.04%	
N=C(N)c1ccc(N)cc1	0.388%	
CCC(=O)N1CCN(C(=O)c2ccccc2)CC1	-2.62%	
CC(C)NC[C@H](O)COc1ccc(CC(N)=O)cc1		inactive

SMILES	activity, negative = inhibition	Potency
CC(=O)C(C)=O	-10.9%	
NCCCNCCCCNCCCN	-9.18%	
CCN1C(=O)C=CC1=O	3.18%	
CCN(c1nc(N)c(C(=O)N=C(N)N)nc1Cl)C(C)C	-14.6%	
C#CCn1c(=O)c2c(ncn2C)n(C)c1=O	-15.3%	
Nc1nc2ccc(Cl)cc2c2nc(-c3ccco3)nn12	-19.4%	
N[C@@H](Cc1c[nH]c2ccccc12)C(=O)O	-5.56%	
O=C(O)c1cc(=O)cc(C(=O)O)[nH]1	-8.52%	
CCCCCCCCCCCCCCC[C@H](O)[C@H](N)CO	4.54%	
COc1ccc(C(=O)NCc2cccnc2)cc1C(=O)NCc1cccnc1	-5.42%	
Cn1ccnc1	6.17%	
O=C(O)C1CCNCC1	-24.7%	
O=c1[nH]c2ccccc2c2ccccc12	-12.4%	
NC(N)=[N+]1CCc2ccccc2C1	-24.2%	
COc1ccccc1N1CCN(CCN(C(=O)c2ccc(F)cc2)c2ccccn2)CC1	-21.4%	

Reference: PubChem BioAssay (NCATS)
